Measurements from PubChem BioAssay (Tox21).
A number with no mark means an inactive call. Inconclusive results are not listed. A call without a number means that no potency is given here. Active and inactive are the calls of the source. Unless noted, calls come from the whole dose curve; as a rule, active = well fitted curve in the direction sought with a large enough effect in the repeat runs; inconclusive = weak or mixed curves; inactive = no such curve, though single readings can be large; an effect the other way counts as inactive or inconclusive.

Assays:
[1] = qHTS assay to identify small molecule antagonists of the sonic hedgehog signaling (Shh) pathway (AID 1259369; calls by dose curve; note: nearly all actives have a fitted effect of over 45% in size; note: potency is the fitted concentration of half-maximal effect)
Outline: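 Conditioned medium drives Shh signalling in 3T3Gli1-Luc cells; compounds in DMSO co-applied, 24hr at 37 C, then luciferase luminescence.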

[2] = molecular target: Estrogen receptor beta (Homo sapiens) (UniProt Q92731); test: qHTS assay to identify small molecule agonists of the estrogen receptor beta (ER-beta) signaling pathway (AID 1259377; active = well fitted activation curve with a large enough effect in the signal ratio in the repeat runs, not every such curve was filed as active; the % refers to the signal ratio)
Chain of Estrogen receptor beta (Homo sapiens) (Q92731 whole entry, looked up): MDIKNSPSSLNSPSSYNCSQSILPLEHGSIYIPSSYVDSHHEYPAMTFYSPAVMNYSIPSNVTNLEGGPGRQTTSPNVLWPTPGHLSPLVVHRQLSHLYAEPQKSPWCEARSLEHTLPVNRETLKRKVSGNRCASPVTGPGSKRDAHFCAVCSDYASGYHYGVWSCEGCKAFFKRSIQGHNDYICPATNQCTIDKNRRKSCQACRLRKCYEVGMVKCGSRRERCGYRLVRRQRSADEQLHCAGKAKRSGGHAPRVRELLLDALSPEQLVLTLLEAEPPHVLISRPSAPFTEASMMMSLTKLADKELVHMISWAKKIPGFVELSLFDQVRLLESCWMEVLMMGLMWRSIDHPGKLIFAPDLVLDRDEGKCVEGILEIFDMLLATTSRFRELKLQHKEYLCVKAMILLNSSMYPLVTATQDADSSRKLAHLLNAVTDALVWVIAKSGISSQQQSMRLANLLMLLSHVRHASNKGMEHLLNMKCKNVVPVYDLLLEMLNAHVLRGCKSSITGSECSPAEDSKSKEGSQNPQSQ
Outline: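 Beta-lactamase reporter readout: fluorescence of LiveBLAzer B/G FRET substrate after 2 h at room temperature, following 16 h compound treatment of ER-beta-UAS-bla HEK293T cells at 37C in 2% charcoal-stripped FBS medium.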

[3] = molecular target: Estrogen receptor beta (Homo sapiens) (UniProt Q92731); test: qHTS assay to identify small molecule antagonists of the estrogen receptor beta (ER-beta) signaling pathway (AID 1259378; active = well fitted inhibition curve with a large enough effect in the signal ratio in the repeat runs, not every such curve was filed as active; the % refers to the signal ratio; note: potency is the fitted concentration of half-maximal effect)
Outline: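 ER-beta-UAS-bla HEK293T (GripTite) cells in 2% charcoal-stripped FBS medium were preincubated 6 hr at 37C, dosed with compound, then stimulated with 1 nM E2 (final) for 16 hr; beta-lactamase reporter read by B/G FRET fluorescence after 2 hr substrate loading.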

[4] = qHTS assay to identify small molecule agonists of the androgen receptor (AR) signaling pathway in the presence of an antagonist - cell viability counter screen (AID 1259379); note: nearly all actives have a fitted effect of over 25% in size; note: potency is the fitted concentration of half-maximal effect
Outline: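 A CellTiter-Fluor read-out measured viability of MDA-kb2 reporter cells (MMTV promoter with AR and GR response elements). Treatment: nilutamide 3.0uM final with compounds at 15 concentrations, 16 hr, 37C, 0% CO2.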

[5] = molecular target: Androgen receptor (Homo sapiens) (UniProt P10275); test: qHTS assay to identify small molecule agonists of the androgen receptor (AR) signaling pathway in the presence of an antagonist (AID 1259381; calls by dose curve; note: nearly all actives have a fitted effect of over 15% in size; note: potency is the fitted concentration of half-maximal effect)
Chain of Androgen receptor (Homo sapiens) (P10275 whole entry, looked up): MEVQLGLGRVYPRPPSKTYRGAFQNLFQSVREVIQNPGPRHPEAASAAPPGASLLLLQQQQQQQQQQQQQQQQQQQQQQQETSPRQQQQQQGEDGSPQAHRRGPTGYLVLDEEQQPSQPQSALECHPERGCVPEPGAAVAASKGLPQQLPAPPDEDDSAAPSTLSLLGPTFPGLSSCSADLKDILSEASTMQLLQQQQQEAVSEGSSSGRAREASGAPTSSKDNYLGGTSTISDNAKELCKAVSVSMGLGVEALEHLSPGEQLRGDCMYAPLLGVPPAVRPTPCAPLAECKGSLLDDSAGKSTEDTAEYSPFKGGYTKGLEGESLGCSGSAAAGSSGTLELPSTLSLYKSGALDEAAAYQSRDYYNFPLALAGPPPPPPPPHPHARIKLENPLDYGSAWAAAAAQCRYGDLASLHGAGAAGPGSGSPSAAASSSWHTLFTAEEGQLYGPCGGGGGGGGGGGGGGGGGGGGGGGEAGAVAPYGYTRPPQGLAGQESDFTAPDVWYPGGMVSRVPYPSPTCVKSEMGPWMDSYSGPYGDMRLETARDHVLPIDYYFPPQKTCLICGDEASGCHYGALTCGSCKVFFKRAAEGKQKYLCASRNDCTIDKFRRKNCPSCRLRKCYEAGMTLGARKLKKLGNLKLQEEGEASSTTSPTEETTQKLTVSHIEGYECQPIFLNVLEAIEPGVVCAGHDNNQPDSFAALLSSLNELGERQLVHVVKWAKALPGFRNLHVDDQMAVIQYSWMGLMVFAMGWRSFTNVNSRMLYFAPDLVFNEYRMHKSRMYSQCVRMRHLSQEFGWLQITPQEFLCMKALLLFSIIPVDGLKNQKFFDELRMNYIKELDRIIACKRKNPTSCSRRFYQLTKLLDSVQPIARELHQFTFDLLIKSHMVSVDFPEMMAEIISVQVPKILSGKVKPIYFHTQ
Outline: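 Using human MDA-kb2 cells with an MMTV promoter–luciferase construct (AR and GR response elements), agonist activity is scored under 3.0uM nilutamide (final) co-treatment; 16hr incubation, 37C, luminescence readout via ONE-Glo.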

[6] = qHTS assay to identify small molecule antagonists of the estrogen receptor beta (ER-beta) signaling pathway - cell viability counter screen (AID 1259382); note: series mostly up to about 92 µM; nearly all actives have a fitted effect of over 55% in size
Outline: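 Agonist-stimulated (1nM E2) ER-beta-UAS-bla HEK293T cells are incubated with library compounds for 16 hr at 37C. Cell viability is then assessed in the reporter-assay wells by adding CellTiter-Glo and reading luminescence after 30 min.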

[7] = molecular target: Estrogen receptor (Homo sapiens) (UniProt P03372); test: qHTS assay to identify small molecule agonists of the estrogen receptor alpha (ER-alpha) signaling pathway in the presence of an antagonist (AID 1259383; calls by dose curve; note: top concentration of the series differs between compounds; nearly all actives have a fitted effect of over 15% in size)
Chain of Estrogen receptor (Homo sapiens) (P03372 whole entry, looked up): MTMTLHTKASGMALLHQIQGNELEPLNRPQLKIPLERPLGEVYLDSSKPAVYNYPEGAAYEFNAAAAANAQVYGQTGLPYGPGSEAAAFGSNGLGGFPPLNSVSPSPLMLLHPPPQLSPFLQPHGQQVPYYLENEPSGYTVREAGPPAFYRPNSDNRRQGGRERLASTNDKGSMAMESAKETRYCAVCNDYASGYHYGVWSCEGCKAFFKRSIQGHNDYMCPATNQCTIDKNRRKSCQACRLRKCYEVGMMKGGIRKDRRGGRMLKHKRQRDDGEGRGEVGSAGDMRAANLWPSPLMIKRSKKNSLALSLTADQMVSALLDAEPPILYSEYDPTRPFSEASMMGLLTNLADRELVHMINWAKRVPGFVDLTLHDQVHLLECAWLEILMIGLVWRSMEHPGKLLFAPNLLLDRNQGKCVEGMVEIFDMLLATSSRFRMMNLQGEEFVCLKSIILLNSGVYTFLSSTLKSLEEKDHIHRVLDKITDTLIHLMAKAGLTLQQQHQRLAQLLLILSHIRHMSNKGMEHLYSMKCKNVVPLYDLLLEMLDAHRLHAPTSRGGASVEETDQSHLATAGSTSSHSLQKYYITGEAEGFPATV
Outline: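 Using VM7Luc4E2 cells seeded 24hr before treatment, antagonist ICI-182,780 (10.0nM final) was added, followed by compounds at 15 concentrations. Plates incubated 22hr; ONE-Glo luminescence quantified reporter activity.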

[8] = qHTS assay to identify small molecule agonists or antagonists of the thyroid stimulating hormone receptor (TSHR) signaling pathway - wild type cell line counter screen (AID 1259384; calls by dose curve)
Outline: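 Wild-type HEK293 cells were plated 18 h at 37 C/5% CO2, pin-dosed with compound plus Ro20-1724 medium, held 30 min at room temperature, then given cAMP-d2 and anti-cAMP-cryptate; fluorescence was read after 1 h. Fifteen concentrations, triplicate.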

[9] = qHTS assay to identify small molecule agonists of the estrogen receptor alpha (ER-alpha) signaling pathway in the presence of an antagonist - cell viability counter screen (AID 1259386);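 note: series mostly up to about 92 µM; cells exposed to compounds for 22 h at 37 °C before the viability read; nearly all actives have a fitted effect of over 30% in size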
Outline: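 ICI-182,780 at 10.0nM final accompanies the compound titration (15 concentrations, 22hr, 37C) on VM7Luc4E2 cells. The CellTiter-Fluor fluorescence readout runs in the same wells as the luciferase assay.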

[10] = molecular target: Progesterone receptor (Homo sapiens) (UniProt P06401); test: qHTS assay to identify small molecule agonists of the progesterone receptor (PR) signaling pathway (AID 1346784; calls by dose curve; note: nearly all actives have a fitted effect of over 30% in size; note: potency is the fitted concentration of half-maximal effect)
Chain of Progesterone receptor (Homo sapiens) (P06401 whole entry, looked up): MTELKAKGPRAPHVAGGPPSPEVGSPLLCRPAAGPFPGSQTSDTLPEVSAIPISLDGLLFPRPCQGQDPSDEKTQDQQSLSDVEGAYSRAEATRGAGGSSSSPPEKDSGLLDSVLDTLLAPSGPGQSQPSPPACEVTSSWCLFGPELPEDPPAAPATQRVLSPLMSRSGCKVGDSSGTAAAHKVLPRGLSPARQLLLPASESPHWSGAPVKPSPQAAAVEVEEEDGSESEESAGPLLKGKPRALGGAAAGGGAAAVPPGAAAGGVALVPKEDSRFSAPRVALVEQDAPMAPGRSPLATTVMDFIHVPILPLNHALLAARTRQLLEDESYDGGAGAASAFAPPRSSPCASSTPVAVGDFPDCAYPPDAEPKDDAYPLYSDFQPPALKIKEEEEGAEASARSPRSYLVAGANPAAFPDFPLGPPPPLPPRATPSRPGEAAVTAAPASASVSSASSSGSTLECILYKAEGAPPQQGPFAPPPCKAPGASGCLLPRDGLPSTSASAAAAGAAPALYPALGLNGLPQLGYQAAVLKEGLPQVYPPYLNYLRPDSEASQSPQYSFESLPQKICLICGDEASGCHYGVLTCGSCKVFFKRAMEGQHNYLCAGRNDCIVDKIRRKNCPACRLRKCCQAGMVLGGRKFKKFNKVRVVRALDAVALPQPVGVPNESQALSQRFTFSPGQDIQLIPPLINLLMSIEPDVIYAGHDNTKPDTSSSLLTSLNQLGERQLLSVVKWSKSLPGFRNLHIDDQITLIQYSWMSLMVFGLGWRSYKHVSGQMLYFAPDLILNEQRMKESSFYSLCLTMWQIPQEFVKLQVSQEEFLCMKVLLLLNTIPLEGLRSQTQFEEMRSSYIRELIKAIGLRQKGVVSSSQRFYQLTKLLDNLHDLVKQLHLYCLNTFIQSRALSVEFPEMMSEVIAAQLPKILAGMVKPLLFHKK
Outline: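 HEK 293T PR-UAS-bla reporter cells, 2% charcoal-stripped FBS; 6 hr settle at 37C/5% CO2, compound (DMSO) 16 hr, LiveBLAzer B/G FRET substrate 2 hr RT, fluorescence intensity read.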

[11] = qHTS assay to identify small molecule antagonists of the progesterone receptor (PR) signaling pathway - cell viability counter screen (AID 1346798); note: series mostly up to about 92 µM; nearly all actives have a fitted effect of over 50% in size
Outline: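 Luminescence readout (CellTiter-Glo, 30 min, RT) of viability in PR-UAS-bla HEK293T cells exposed to compound and R5020 agonist for 16 hr at 37C, 5% CO2; run in the same wells as the beta-lactamase reporter read.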

[12] = qHTS assay to identify small molecule agonists of the progesterone receptor (PR) signaling pathway - cell viability counter screen (AID 1346799; calls by dose curve; note: nearly all actives have a fitted effect of over 45% in size)
Outline: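 HEK293T PR-UAS-bla, 3,000 cells/well, 2% charcoal-stripped FBS; 6 h settle, compound 16 h at 37C/5% CO2; LiveBLAzer 2 h RT, then CellTiter-Glo 30 min RT, luminescence read.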

[13] = qHTS assay to identify small molecule agonists of the TGF-beta/Smad signaling pathway - cell viability counter screen (AID 1346829); note: top concentration of the series differs between compounds; nearly all actives have a fitted effect of over 45% in size
Outline: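 Here the cytotoxicity of library compounds is measured in SBE-bla HEK 293T cells treated for 5 hr, using CellTiter-Glo added to wells already read for the beta-lactamase reporter.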

[14] = qHTS assay to identify small molecule agonists of the TGF-beta/Smad signaling pathway (AID 1346859; active = well fitted activation curve with a large enough effect in the signal ratio in the repeat runs, not every such curve was filed as active; the % refers to the signal ratio; note: series mostly up to about 77 µM)
Outline: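 Read-out: fluorescence at 460 and 530 nm (405 nm excitation) after a 2 hr room-temperature incubation with beta-lactamase FRET substrate. SBE-bla HEK 293T cells had been treated with test compounds for 5 hr at 37 C.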

[15] = molecular target: Thyrotropin-releasing hormone receptor (Homo sapiens) (UniProt P34981); test: qHTS assay to identify small molecule antagonists of the thyrotropin-releasing hormone receptor (TRHR) signaling pathway (AID 1346877; active = well fitted inhibition curve with a large enough effect in the repeat runs, not every such curve was filed as active; note: series mostly up to about 51 µM)
Chain of Thyrotropin-releasing hormone receptor (Homo sapiens) (P34981 whole entry, looked up): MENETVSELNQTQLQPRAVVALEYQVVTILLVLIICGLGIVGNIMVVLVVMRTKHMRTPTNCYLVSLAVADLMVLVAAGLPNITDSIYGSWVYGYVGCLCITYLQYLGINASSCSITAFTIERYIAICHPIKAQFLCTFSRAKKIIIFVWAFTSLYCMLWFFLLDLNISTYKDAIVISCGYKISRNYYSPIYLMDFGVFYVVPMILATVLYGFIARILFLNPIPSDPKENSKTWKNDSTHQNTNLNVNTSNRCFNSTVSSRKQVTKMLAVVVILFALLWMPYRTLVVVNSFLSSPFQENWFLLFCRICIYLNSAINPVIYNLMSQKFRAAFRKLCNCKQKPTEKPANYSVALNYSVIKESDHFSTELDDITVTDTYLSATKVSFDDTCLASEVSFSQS
Outline: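 Screening used HEK293 cells engineered with TRHR, with a brief 5 min room-temperature compound exposure preceding addition of TRH to 1 nM. The read-out was kinetic calcium-dye fluorescence, concentration-response from 15 doses in triplicate.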

[16] = molecular target: Thyrotropin-releasing hormone receptor (Homo sapiens) (UniProt P34981); test: qHTS assay to identify small molecule agonists of the thyrotropin-releasing hormone receptor (TRHR) signaling pathway (AID 1346891; calls by dose curve;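 note: HEK293 cells expressing TRHR with calcium dye readout; series mostly up to about 58 µM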)
Outline: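 HEK293/TRHR cells, 1500 per well, 18 h 37 °C; Ca dye 2 h 37 °C; pin-tool compound addition (agonist mode); kinetic fluorescence 3 min, 1 s reads; 15 concentrations, triplicate.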

[17] = qHTS assay to identify small molecule agonists of the estrogen receptor beta (ER-beta) signaling pathway - cell viability counter screen (AID 1259380); note: nearly all actives have a fitted effect of over 30% in size; note: potency is the fitted concentration of half-maximal effect
Outline: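 Cells used were ER-beta-UAS-bla HEK293T in medium with 2% charcoal-stripped FBS. They were treated for 16 hr at 37C. Viability came from CellTiter-Glo luminescence.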

[18] = molecular target: Thyrotropin receptor (Homo sapiens) (UniProt P16473); test: qHTS assay to identify small molecule antagonists of the thyroid stimulating hormone receptor (TSHR) signaling pathway (AID 1259385; calls by dose curve; note: nearly all actives have a fitted effect of over 20% in size; note: potency is the fitted concentration of half-maximal effect)
Chain of Thyrotropin receptor (Homo sapiens) (P16473 whole entry, looked up): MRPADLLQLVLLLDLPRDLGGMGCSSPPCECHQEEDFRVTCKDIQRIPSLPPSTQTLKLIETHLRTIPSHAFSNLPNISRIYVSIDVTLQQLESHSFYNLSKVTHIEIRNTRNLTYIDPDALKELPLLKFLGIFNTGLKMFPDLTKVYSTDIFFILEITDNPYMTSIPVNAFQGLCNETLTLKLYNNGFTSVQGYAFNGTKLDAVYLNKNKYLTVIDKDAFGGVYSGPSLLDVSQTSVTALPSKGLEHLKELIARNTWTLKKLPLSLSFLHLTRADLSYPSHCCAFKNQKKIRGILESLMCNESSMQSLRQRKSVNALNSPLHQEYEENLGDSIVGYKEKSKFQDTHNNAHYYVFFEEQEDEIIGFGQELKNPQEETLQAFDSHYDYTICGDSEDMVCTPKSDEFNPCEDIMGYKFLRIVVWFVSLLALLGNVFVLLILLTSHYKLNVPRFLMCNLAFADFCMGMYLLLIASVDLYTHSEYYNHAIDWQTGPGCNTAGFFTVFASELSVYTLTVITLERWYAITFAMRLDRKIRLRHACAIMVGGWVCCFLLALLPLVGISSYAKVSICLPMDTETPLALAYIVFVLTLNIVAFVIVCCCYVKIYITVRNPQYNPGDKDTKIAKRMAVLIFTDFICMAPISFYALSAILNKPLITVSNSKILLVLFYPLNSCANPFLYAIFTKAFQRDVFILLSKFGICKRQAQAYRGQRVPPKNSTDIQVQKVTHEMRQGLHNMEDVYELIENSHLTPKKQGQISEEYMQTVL
Outline: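 TSHR-HEK293 cells were plated and held 18 h at 37C/5% CO2, then given compound plus Ro20-1724 and stimulated with TSH at 1.5 ng/mL final. After 30 min at room temperature, cAMP was detected with cAMP-d2/anti-cAMP-cryptate (1 h) by fluorescence.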

[19] = qHTS assay to identify small molecule antagonists of the TGF-beta/Smad signaling pathway - cell viability counter screen (AID 1346824); note: nearly all actives have a fitted effect of over 50% in size
Outline: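 SBE-bla HEK 293T cells were plated overnight at 37 C, then given compounds in DMSO plus TGF-beta1 (added as 0.25 ng/mL solution) for 5 hr. After the bla read, CellTiter-Glo was added to the same wells and luminescence read after 30 min at room temperature.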

[20] = molecular target: Progesterone receptor (Homo sapiens) (UniProt P06401); test: qHTS assay to identify small molecule antagonists of the progesterone receptor (PR) signaling pathway (AID 1346795; active = well fitted inhibition curve with a large enough effect in the signal ratio in the repeat runs, not every such curve was filed as active; the % refers to the signal ratio; note: potency is the fitted concentration of half-maximal effect)
Outline: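 Beta-lactamase reporter, HEK293T PR-UAS-bla line; 2% charcoal-stripped FBS; 6 hr pre-incubation, 37C/5% CO2. Compound + R5020 1 nM final, 16 hr. LiveBLAzer B/G FRET substrate, 2 hr RT; fluorescence intensity read.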

## CCC(=O)O[C@]1(C(=O)CCl)[C@@H](C)C[C@H]2[C@@H]3CCC4=CC(=O)C=C[C@]4(C)[C@@]3(F)[C@@H](O)C[C@@]21C
[1]
  Potency: inactive
[2]
  Potency: inactive
[3]
  Potency: 29.8 µM (active)
[4]
  Potency: inactive
[5]
  Potency: 0.0007 µM (active)
[6]
  Potency: inactive
[7]
  Potency: inactive
[8]
  Potency: inactive
[9]
  Potency: inactive
[10]
  Potency: 0.0009 µM (active)
[11]
  Potency: inactive
[12]
  Potency: inactive
[13]
  outcome: inactive
[14]
  Potency: inactive
[15]
  outcome: inactive
[16]
  Potency: inactive

## O=C(O)C(S)C(S)C(=O)O (stereo unspecified)
[1]
  Potency: inactive
[2]
  Potency: inactive
[3]
  Potency: inactive
[4]
  Potency: inactive
[17]
  Potency: inactive
[6]
  Potency: inactive
[8]
  Potency: inactive
[18]
  Potency: inactive
[9]
  Potency: inactive
[10]
  Potency: inactive
[11]
  Potency: inactive
[12]
  Potency: inactive
[19]
  Potency: inactive
[13]
  outcome: inactive

## COC(C)(C)CCO
[1]
  Potency: inactive
[2]
  Potency: inactive
[3]
  Potency: inactive
[4]
  Potency: inactive
[17]
  Potency: inactive
[6]
  Potency: inactive
[8]
  Potency: inactive
[18]
  Potency: inactive
[9]
  Potency: inactive
[10]
  Potency: inactive
[20]
  Potency: inactive
[11]
  Potency: inactive
[12]
  Potency: inactive
[13]
  outcome: inactive
[14]
  Potency: inactive
[15]
  outcome: inactive
[16]
  Potency: inactive

## CN(C)CCN(Cc1ccsc1)c1ccccn1
[1]
  Potency: inactive
[3]
  Potency: inactive
[4]
  Potency: inactive
[17]
  Potency: inactive
[5]
  Potency: inactive
[6]
  Potency: inactive
[7]
  Potency: inactive
[9]
  Potency: inactive
[10]
  Potency: inactive
[20]
  Potency: inactive
[11]
  Potency: inactive
[12]
  Potency: inactive
[19]
  Potency: inactive
[13]
  outcome: inactive
[14]
  Potency: inactive
[15]
  outcome: inactive
[16]
  Potency: inactive

## O=S(=O)(Oc1ccc(Cl)cc1)c1ccccc1
[1]
  Potency: inactive
[3]
  Potency: inactive
[4]
  Potency: inactive
[17]
  Potency: inactive
[6]
  Potency: inactive
[7]
  Potency: inactive
[8]
  Potency: inactive
[18]
  Potency: inactive
[9]
  Potency: inactive
[10]
  Potency: inactive
[20]
  Potency: 24.3 µM (active)
[11]
  Potency: inactive
[12]
  Potency: inactive
[13]
  outcome: inactive
[14]
  Potency: inactive
[15]
  outcome: inactive
[16]
  Potency: inactive

## O=C(Nc1ccccc1)c1ccccc1O
[1]
  Potency: 54.5 µM (active)
[2]
  Potency: inactive
[4]
  Potency: 61.1 µM (active)
[5]
  Potency: inactive
[6]
  Potency: inactive
[10]
  Potency: inactive
[11]
  Potency: inactive
[13]
  outcome: inactive
[14]
  Potency: inactive
[15]
  outcome: inactive
[16]
  Potency: inactive

## O=C(Cl)c1cc(C(=O)Cl)cc(C(=O)Cl)c1
[1]
  Potency: inactive
[3]
  Potency: inactive
[4]
  Potency: inactive
[17]
  Potency: inactive
[7]
  Potency: inactive
[8]
  Potency: inactive
[18]
  Potency: 68.6 µM (active)
[9]
  Potency: inactive
[12]
  Potency: inactive
[19]
  Potency: inactive
[13]
  outcome: inactive
[14]
  Potency: inactive
[15]
  outcome: inactive
[16]
  Potency: inactive

## Brc1c2ccccc2cc2ccccc12
[1]
  Potency: inactive
[3]
  Potency: inactive
[4]
  Potency: inactive
[17]
  Potency: 61.8 µM (active)
[7]
  Potency: inactive
[8]
  Potency: inactive
[9]
  Potency: inactive
[11]
  Potency: inactive
[19]
  Potency: inactive
[13]
  outcome: inactive
